HIF-2a block = HIF-2a reporter inhibitors, primary screen, luminescence, 786-0 RCC cells. inhibition, % at 18.8 µM. AID 624352, 2012. 786-0 RCC cells HIF-2a reporter, luciferase luminescence, overnight. actives 0.72% (n = 360,000);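 active = inhibition of the luminescence signal of 40% or more relative to plate controls, in a single-dose primary screen at 18.75 µM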
KKLEB tox = cytotoxicity in KKLEB CF airway cells, primary screen, cytotoxicity control for CF NF-kB inhibitor project, cell-based, uHTS, fluorescence assay plates | activity change (cytotoxicity), % at 5 µM | AID 602141, 2011 | KKLEB CF airway cells viability, ATPlite luminescence, overnight; active compounds read low; cells stimulated with P. aeruginosa culture filtrate | actives 0.36% (n = 360,000);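 active = corrected activity change at or below -50% at 5 µM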
CF NFkB block = inhibitors of PAF-induced NF-kB signaling, primary screen, cell-based, GFP fluorescence, uHTS; KKLEB NF-kB-GFP reporter, GFP fluorescence overnight; inhibition, % at 5 µM; actives 0.86% (n = 360,000); AID 588850, 2011;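 active = at least 50% inhibition at 5 µM, scaled per plate between neutral and stimulator controls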;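 note: PAF is a Pseudomonas aeruginosa culture filtrate used as stimulus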
TRPM1 prom inh = inhibitors of MITF-dependent TRPM1 promoter reporter, primary screen, cell-based, SK-MEL-5, single point, luciferase. SK-MEL-5 TRPM1 promoter luciferase, 24 h. inhibition, % at 12.5 µM. actives 0.83% (n = 330,000). AID 488899, 2010;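 active = mean inhibition across replicates of 60% or more, whatever share of single replicates reaches that level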
Peg3 prom inh = Peg3 promoter-driven luciferase inhibitors, primary screen, cell-based, HeLa, luciferase luminescence; HeLa PEG-Prom luciferase reporter, overnight; inhibition, % at 20 µM; actives 1.7% (n = 360,000); AID 588405, 2011;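 active = inhibition of at least 50% at 20 µM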
Shn3 inh set2 = reduction of Shn3 3'UTR firefly luciferase signal, primary screen, Schnurri-3 inhibitor project, cell-based, Clone20 osteoblasts, set 2 | inhibition, % at 12.5 µM | Clone20 osteoblast Shn3 3'UTR firefly luciferase, 24 h | actives 0.52% (n = 360,000);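 active = mean inhibition of at least 75% with every replicate also reaching 75%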
Of the large screens only hits and unclear results are named; the others gave an inactive call; ! = not active in a repeat. An excerpt weighted towards active compounds, which were near 2.8% of everything screened.

CCNC(=O)C1CCCN(C(=O)c2ccc(N(C)C)cc2)CC1 (configuration not stated)	none (no result: TRPM1 prom inh)
O=C(NCCO)c1cc2c([nH]c3ccccc32)c(-c2ccccc2)n1	none
O=[N+]([O-])c1ccc(O)c(/C=N\N=C2c3ccccc3-c3ccccc32)c1	KKLEB tox -51
O=C(CCCN1C(=O)/C(=C\c2cccs2)SC1=S)Nc1ccc(O)cc1C(=O)O	Peg3 prom inh 53
CN(Cc1cn(Cc2ccccc2)nn1)C1CN(Cc2cn(Cc3ccccc3)nn2)S(=O)(=O)C1 (configuration not stated)	none (no result: KKLEB tox, CF NFkB block, TRPM1 prom inh, Peg3 prom inh, Shn3 inh set2)
C#CCOCCOCCOCCNc1nc(N2CCN(C(=O)CCCCCCCCCCNC(=O)Cn3cc(CCCCCN)nn3)CC2)nc(N2CCN(C(=O)CCCCCCCCCCNC(=O)[C@@H](CCSC)n3cc(CCO)nn3)CC2)n1	Peg3 prom inh 77.0
CC(=O)Nc1ccccc1-c1cccc2nccn12	none (no result: TRPM1 prom inh)
O=C(CCCN1C(=O)/C(=C/c2ccccc2Cl)SC1=S)NNC(=O)c1ccncc1	HIF-2a block 82
COc1cc(OC)cc(C(=O)Nc2cccc3cccnc23)c1	none
CCOC(=O)N1CCN(S(=O)(=O)c2ccc(C(=O)Nc3nc4ccccc4s3)cc2)CC1	none
CN(C)/C=C/C(=O)c1ccc(N2CCN(c3ncc(C(F)(F)F)cc3Cl)CC2)cc1	Peg3 prom inh 73
CCc1ccc(NC(=O)c2cnc(N3CCN(c4ccccn4)CC3)c3ccccc23)cc1	Peg3 prom inh 65
CCC(O)(CC)C(=O)NN(C(=O)CCl)c1ccccc1	none
O=C(NC1=C(Nc2ccc(Cl)cc2)C(=O)c2ccccc2C1=O)c1ccccc1	TRPM1 prom inh 72
Cc1cc(C2=NNC(=NC3CC3)SC2)c(C)n1-c1ccccc1	HIF-2a block 91.3, TRPM1 prom inh 100.4, Peg3 prom inh 103.3, Shn3 inh set2 94.1
O=C(CN1C(=O)NC(CCc2ccccc2)C1=O)N1CCCCCC1 (configuration not stated)	none (no result: TRPM1 prom inh)
Cc1ccc(/C=C2\SC(=S)N(CCCC(=O)Nc3cc(C)on3)C2=O)cc1	HIF-2a block 69
Cc1cc(-c2nnnn2-c2cc(Cl)cc(Cl)c2)no1	none
C#CCOCCOCCOCCNc1nc(N2CCN(C(=O)CCCCCCCCCCNC(=O)[C@H]([C@@H](C)CC)n3cc(CCCCCN)nn3)CC2)nc(N2CCN(C(=O)CCCCCCCCCCNC(=O)[C@H]([C@@H](C)CC)n3cc(CCCCN=C(N)N)nn3)CC2)n1	TRPM1 prom inh 98.7, Peg3 prom inh 71.0
COC(=O)C1=C(C)N(Cc2ccccc2)C(=NCC(C)C)N[C@H]1c1cccc(F)c1	Peg3 prom inh 83.0
CC(C)C(NC(=O)CCNC(=O)c1ccc([N+](=O)[O-])cc1)c1nc2ccccc2[nH]1 (configuration not stated)	none
N=c1n(CC(=O)c2cccc([N+](=O)[O-])c2)c2ccccc2n1Cc1ccccc1	Peg3 prom inh 58
CC1CCCC=CC2CC(OC(=O)CN(C)C)CC2C(O)C=CC(=O)O1 (configuration not stated)	CF NFkB block 71, TRPM1 prom inh 76, Peg3 prom inh 55
CCOC(=O)c1c(C)n(C)c2ccc(OCC(O)CN3CCN(C)CC3)cc12 (configuration not stated)	none
O=S1(=O)C[C@@H](N2CCN(CC3CC3)CC2)[C@H](COCc2ccccc2)N1	none (no result: TRPM1 prom inh)
Cc1sc2ncnc(N3CCC(C(=O)N(C)CC(=O)Nc4ccccc4Cl)CC3)c2c1C	none
Cc1cc(C(=O)CCl)c(C)n1Cc1ccco1	Peg3 prom inh 62
CC(=O)c1c(C(C)=O)c(C)n(-c2cccc([N+](=O)[O-])c2)c1C	none
Cc1noc(C)c1S(=O)(=O)Nc1ccc2c(c1)C(=O)N([C@H](C)CO)C[C@H](C)[C@@H](CN(C)C(=O)NC1CCCCC1)O2	none
CC(C)C(NC(=O)c1c(F)cccc1F)C(=O)N1CCN(c2ccccc2F)CC1 (configuration not stated)	none
C=CCCC(=O)N1C[C@H]2CON(C)[C@H]2C[C@H]1c1cccc(Br)c1	none
O=C(NC1(Cc2ccccc2)CCN(Cc2ccc(-c3ccccc3)cc2)C1=O)c1ccccc1 (configuration not stated)	Peg3 prom inh 85.2
C[C@@H]1CN([C@H](C)CO)C(=O)CCCn2nncc2CO[C@@H]1CN(C)C(=O)c1ccc(N2CCN(C)CC2)cc1	none (no result: TRPM1 prom inh)
CCOC(=O)Nc1ccc2c(c1)C(=NO)c1ccccc1-2	Shn3 inh set2 92.1
COc1ccc(-c2nnn(CC(=O)Nc3ccc4c(c3)OCCO4)n2)cc1OC	Shn3 inh set2 85
CN(C)C(=O)c1cc(C(=O)c2c(F)cccc2F)c[nH]1	none
CC(C)CNC(=O)c1c(N)n(/N=C/c2ccccn2)c2nc3ccccc3nc12	Peg3 prom inh 54
O=C1c2cccc3c([N+](=O)[O-])ccc(c23)C(=O)N1c1nccs1	TRPM1 prom inh inconclusive, Peg3 prom inh 94
COc1ccccc1C(CCNCc1ccc(N(C)C)cc1)c1ccc(OC(C)C)cc1 (configuration not stated)	TRPM1 prom inh 76.7, Peg3 prom inh 106.9, Shn3 inh set2 93.0
CS(=O)(=O)c1ccc(C(=O)OCC(=O)N2CCN(CCC3CCCCC3)CC2)cc1[N+](=O)[O-]	HIF-2a block 80.2, KKLEB tox -85.1, CF NFkB block 100.9, Peg3 prom inh 97.0, Shn3 inh set2 95.9 (no result: TRPM1 prom inh)
CCOc1ccccc1C(=O)NCC(=O)NCC(C)(C)N1CCOCC1	none
O=C1CN(C(=O)COc2ccc(Cl)c(Cl)c2)c2ccccc2N1	none
c1ccc(-c2oc3ncnc(NCCCN4CCOCC4)c3c2-c2ccccc2)cc1	none
COc1cccc(C(=O)N2CCC(n3nccc3NC(=O)C(OC)c3ccccc3)CC2)c1 (configuration not stated)	none
CC(=O)c1sc(Nc2nc3ccc(F)cc3s2)nc1C	none
CCOc1ccc(CCn2c(-c3ccco3)nc3ccccc3c2=O)cc1OCC	Peg3 prom inh 53.7
O=C(COc1ccccc1Cl)N1CCN(C(=O)c2ccco2)CC1	none
Cc1cccc(C)c1NC(=O)Cn1nnc(-c2ccc(CN3CCC(C)CC3)cc2)n1	none
CN1C(C(=O)NCc2ccco2)=CC(c2ccc(F)cc2)=NS1(=O)=O	none
Clc1ccc2c(N/N=C/c3ccc(Br)cc3)ccnc2c1	Peg3 prom inh 105
CCOc1ccccc1NC(=O)COC(=O)CN1C(=O)NC(C)(C)C1=O	none
COc1ccc2nc(C)cc(Nc3ccc(N4CCN(C)CC4)cc3)c2c1	TRPM1 prom inh 97, Peg3 prom inh 111
COc1ccc(CC(N)c2csc(NC(=O)NCCc3ccccc3)n2)cc1 (configuration not stated)	Peg3 prom inh 58 (no result: TRPM1 prom inh)
CC(=O)C1=CCC(c2ccc(Br)cc2)N(S(=O)(=O)c2ccc(C)cc2)C1 (configuration not stated)	none (no result: TRPM1 prom inh)
N#C/C(=N\Nc1cccc([N+](=O)[O-])c1)C(=O)c1ccc(Br)cc1	KKLEB tox -55, CF NFkB block 51

Assay outcomes as filed in PubChem.
